Assay outcomes from PubChem BioAssay.
Most compounds without a hit are left out; they make up all but 12% or so of the library.
TDP1 inh: TDP1 (human) enzyme inhibition; recombinant TDP1, AlphaScreen DNA substrate cleavage; Potency, µM (highest dose often 130 µM), hits mostly inhibitors; 350,000 compounds, 0.28% hits; also: nearly all actives have a fitted effect of over 40% in size
Target sequence (Q9NUW8 whole entry, looked up): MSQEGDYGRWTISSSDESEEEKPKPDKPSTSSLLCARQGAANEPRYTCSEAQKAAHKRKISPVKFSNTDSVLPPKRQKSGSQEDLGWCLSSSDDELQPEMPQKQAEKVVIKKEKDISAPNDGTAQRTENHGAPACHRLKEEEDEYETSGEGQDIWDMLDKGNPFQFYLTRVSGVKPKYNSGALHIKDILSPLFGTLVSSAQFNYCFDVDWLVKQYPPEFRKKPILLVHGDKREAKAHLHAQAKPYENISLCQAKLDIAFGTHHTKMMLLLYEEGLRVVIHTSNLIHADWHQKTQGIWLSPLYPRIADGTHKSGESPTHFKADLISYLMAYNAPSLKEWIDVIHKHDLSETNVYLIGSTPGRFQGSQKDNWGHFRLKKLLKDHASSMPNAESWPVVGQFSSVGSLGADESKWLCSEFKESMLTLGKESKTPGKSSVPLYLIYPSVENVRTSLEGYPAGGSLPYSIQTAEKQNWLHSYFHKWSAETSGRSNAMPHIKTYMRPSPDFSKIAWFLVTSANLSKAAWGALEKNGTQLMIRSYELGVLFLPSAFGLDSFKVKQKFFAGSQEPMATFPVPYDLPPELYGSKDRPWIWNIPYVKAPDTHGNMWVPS
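Recombinant human Tdp1 (E. coli-expressed, 1 nM final) preincubated with compounds 15 min at room temperature, then 5'-biotin/3'-phosphotyrosine-FITC DNA substrate (15 nM final) added for 5 min. AlphaScreen beads (10 ug/ml final) added 10 min; cleavage lowers signal.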
JMJD2A Tudor: inhibitors of human JMJD2A Tudor domain. O75164. AlphaScreen JMJD2A-Tudor / H3K4me3 peptide binding. Potency, µM (doses to about 114 µM), actives largely listed as inhibitors. 390,000 compounds, 4.4% hits. AID 504339; also: nearly all actives have a fitted effect of over 50% in size
G9a block: blocks human histone lysine methyltransferase G9a; Q96KQ7; G9a H3K9 monomethylation, AlphaScreen, 2 h; Potency, µM (series often up to 102 µM), actives largely listed as inhibitors; 350,000 compounds, 8.8% hits; also: nearly all actives have a fitted effect of over 75% in size
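AlphaScreen detection with an anti-monomethyl H3K9 antibody quantified product after a 2 h room-temperature reaction containing 500 nM biotinylated H3K9 peptide, 20 µM SAM and 20 nM enzyme, which had been preincubated 15 min with compound.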
HP1b chromo inh: blocks HP1-beta chromodomain binding to methylated histone tails; P83916; AlphaScreen HP1-beta / biotin-H3K9me3 peptide binding; Potency, µM (series often up to 114 µM), usual class: inhibitors; 390,000 compounds, 0.56% hits; AID 540317; also: nearly all actives have a fitted effect of over 70% in size
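AlphaScreen: HP1-beta (50 nM) preformed 30 min with biotin-H3(1-18)K9me3 peptide (50 nM) in PBS pH 7.4, 0.01% Tween-20. Compound added for 30 min at RT, then streptavidin donor/nickel chelate acceptor beads (10 ug/mL) for 30 min.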
BAZ2B inh: BAZ2B (human) inhibition. Q9UIF8. AlphaScreen BAZ2B-H3K14Ac peptide displacement. Potency, µM (highest dose often 114 µM), most hits filed as inhibitors. 360,000 compounds, 4.4% hits. AID 504333; also: nearly all actives have a fitted effect of over 60% in size
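In this displacement format the biotinylated H3(5-23) peptide acetylated at Lys14 serves as ligand at 50 nM, with BAZ2B at 50 nM in PBS pH 7.4 containing 0.01% Tween-20. Donor and acceptor beads are 10 ug/mL final.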
Sfp inh: Sfp phosphopantetheinyl transferase inhibition. Q9F4F7. Biochemical Sfp PPTase activity, qHTS. Potency, µM, actives largely listed as inhibitors. 310,000 compounds, 3.5% hits. AID 1490;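 also: the enzyme is Sfp with the accession as filed and its product quenches rhodamine fluorescence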
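Step 1, compound plus 15 nM Sfp-PPTase, 15 min, room temperature. Step 2, add rhodamine-CoA (5 uM) and BHQ-2-YbbR (12.5 uM). Step 3, read 525/598 nm fluorescence at 0 and 30 min.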
Numbers stand for hits; . = inactive; ? = inconclusive; / = not tested or not shown; ! = not active in a repeat; [ ] = remark or other dose. Calls follow the shape of the dose curve; as a rule, active = well fitted curve in the direction sought with a large enough effect; inconclusive = small, poorly fitted or top-dose-only effect, or another doubt; inactive = no such curve, though single readings can be large; an effect the other way counts as inactive or inconclusive.

SMILES	TDP1 inh	JMJD2A Tudor	G9a block	HP1b chromo inh	BAZ2B inh	Sfp inh
O=C(CSC1=NCCS1)Nc1nc2c(s1)CCCC2	.	.	40µM	.	?	56µM
COc1ccc(C)cc1NC(=O)C/C(C)=N/NC(=O)Cc1cccc2ccccc12	/	.	.	.	?	.
CCc1nc(N2CCN(Cc3ccc4c(c3)OCO4)CC2)c2oc3ccccc3c2n1	.	?	?	?	71µM	35µM
O=C(Nc1nnc(CCN2CCCCC2)s1)c1ccccc1Cl	.	.	.	.	.	.
COC(=O)c1cc2c(ccn2-c2ccc(F)cc2)n1CC(C)C	.	?	45µM	.	?	.
COc1ccc(NC(=O)CNC(=O)Cc2cccc3ccccc23)c(OC)c1	.[0.505 µM]	.	?	.	.	/
CC1=CC(C)C2COC(c3ccc[n+](C)c3)C1C2C (stereo not given)	.	.	7.08µM	.	.	.
COc1ccccc1-n1nc(C)c(-c2ccccc2)c1N	.	.	.	.	.	.
O=C(Nc1nnc(-c2ccccn2)o1)c1cccc(Cl)c1	.	.	.	.	/	.
CCc1ccc(C(c2ccc(CC)cc2)C(Cl)Cl)cc1	20µM!	.	.[0.501 µM]	.	.	/
COc1cccc(-c2cncnc2NCc2cccc(C)c2)c1	/	/	.[0.501 µM]	/	/	.
C=CCn1c(-c2cccnc2)n[nH]c1=S	.	20µM	44.7µM	.	.	.
COc1ccccc1NC(=O)CCC(=O)Nc1cc(OC)c(NC(=O)c2cccs2)cc1OC	.	79µM	.	.	.	.
Cc1ccc(NC(=O)C(Cc2c[nH]c3ccccc23)NC(=O)OC(C)(C)C)c(C)c1 (stereo not given)	/	.	.	.	.	/
CC(=O)Nc1ccc2nc(SCC(=O)Nc3ccc(N4CCOCC4)c(Cl)c3)sc2c1	.	.	.[0.501 µM]	.	11µM	.
O=C(O)c1ccc(-c2nn3c(=O)cc(N4CCNCC4)nc3s2)cc1	/	.	/	/	/	/
COCc1cc(=O)[nH]c(SCCS(=O)(=O)c2ccc(Cl)cc2Cl)n1	.	.	?	.	.	79µM
Cc1ccc(CN2CCN(/N=C/c3cc(Br)ccc3O)CC2)cc1	.	.	.[12.7 µM]	.	.	.
CCOC(=O)C1CCN(Cc2cn3c(-c4ccc(OC)cc4)nnc3s2)CC1	.	.	13µM	.	?	/
Cc1cc(N/N=C/c2ccc(N(C)C)cc2)nc(NCc2ccccc2)n1	/	?	.	.	12.6µM	20µM
CCn1cc(C(=O)NCc2ccccc2Cl)c(=O)c2cc(S(=O)(=O)N3CCCCCC3)ccc21	.	.	.	.	/	/
COc1ccc(N2CCN(C(=O)CN3C(=O)NC4(CCCc5ccccc54)C3=O)CC2)cc1 (stereo not given)	.	.	40µM	.	.	/
O=[N+]([O-])c1ccc(O)c(-c2ccnc3cc(-c4ccccc4)nn23)c1	.	.	.	.	.	/
CCN(CC)CCCC(C)Nc1nc(C)cc(Nc2ccc3nc(C)cc(N)c3c2)n1 (stereo not given)	.	/	/	/	/	.
Cc1cc(C)c(C#N)c(=N)o1	.	79µM	1.8µM	.	/	14µM
SMILES	TDP1 inh	JMJD2A Tudor	G9a block	HP1b chromo inh	BAZ2B inh	Sfp inh
CCN1CCN(CCCNC(=O)c2ccc3c(c2)NC(=O)/C(=C\c2cccc(C)c2)S3)CC1	.	?	35.5µM	.	?	35.5µM
COC(=O)c1cc(Cl)cc(Cl)c1OS(=O)(=O)N(C)C	.	.	.	.	.	.
Cc1c(C(=O)OC2CCCCC2)[nH]c2c1C(=O)CC(c1ccc(C(C)(C)C)cc1)C2 (stereo not given)	.[12.3 µM]	.	.	.	.	/
O=S(=O)(c1cccs1)N1CN(Cc2ccco2)c2nc3ccccc3nc21	.	?	39.8µM	.	?	?
CCOc1ccc(NS(=O)(=O)c2ccc3[nH]c(=O)cc(C(=O)O)c3c2)cc1	.	.	.	.	.	.
CCOC(=O)c1c(NC(=O)CSc2nncs2)sc(C)c1C	.	.	10µM	.	?	.
